One assay concerns the target Albumin (Bos taurus) (UniProt P02769). The experiment in a line: compounds binding labelled BSA control protein – biochemical, small-molecule microarray, Alexa647 label, 635/667 nm fluorescence, artefact control for SMM control protein annotation, profiling panel (AID 1118).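 Also: score merges 667 nm emission intensity and signal-to-noise per printed compound spot.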 The conditions noted are these: BSA-A647 binding, fluorescence 635 nm, higher = more signal.
The nature of assay [1]: probe aXIP binding to arrayed compounds – biochemical, NeuroSMM set, 635/667 nm fluorescence, primary screen (AID 1119).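 Also: probe is the protein aXip251-270 applied at 1 µg/mL to compound-printed slides; binding of probe to printed compounds measured as 667 nm fluorescence plus signal to noise.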 The conditions noted are these: small-molecule microarray, higher = more signal, called active from +8 up or from −8 down.
Assay [2] is described as follows: probe aNOTCH3 binding on compound microarray – biochemical, small-molecule microarray, 635/667 nm fluorescence, primary screen (AID 1120).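 Also: probe is a biotin-tagged antibody raised against NOTCH3 rather than NOTCH3 protein; score merges spot fluorescence near 667 nm with spot signal to noise.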 The following applies: higher = more signal.
The nature of assay [3]: probe aNOTCH2 binding on compound microarray – biochemical, small-molecule microarray, 635/667 nm fluorescence, primary screen (AID 1121).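 Also: score merges feature fluorescence read at 667 nm with its signal to noise.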 The conditions noted are these: higher = more signal.
The target of assay [4] is Carbonic anhydrase 2 (Homo sapiens) (UniProt P00918). The experiment in a line: compounds binding carbonic anhydrase 2 – biochemical, small-molecule microarray, Alexa647-labelled CAII, profiling panel (AID 1122). The following applies: CAII-A647 binding fluorescence, higher = more signal.
Assay [5] is described as follows: COS7 lysate on small-molecule microarray, probe aHis, 635 nm (AID 1123).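 Also: z-score combines 667nm fluorescence intensity with signal-to-noise per printed compound spot.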 The following applies: COS7 cell lysate, fluorescence, higher = more signal.
Assay [6] can be described thus: probe aLAP1 signal on lysate-treated microarray – cell lysate, small-molecule microarray, COS7 lysate, primary screen (AID 1124).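 Also: lysate comes from COS7 cells expressing LAP1 and is applied at 0.3 µg/mL; score merges spot fluorescence near 667 nm with signal-to-noise over triplicate slides.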 The following applies: probe aLAP1, fluorescence, higher = more signal.
For a further assay, the system named is Sam68 (KHDRBS1). The experiment in a line: compounds binding KHDRBS1 protein – biochemical, small-molecule microarray, 635 nm fluorescence, primary screen (AID 1125).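 Also: score merges 667 nm channel intensity with signal to noise over triplicate slides.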 The conditions noted are these: higher = more signal.
The subject of assay [7] is Chordin-like protein 2 (CHRDL2). The experiment in a line: compounds binding chordin-like 2 – biochemical, small-molecule microarray, 635 nm fluorescence, primary screen (AID 1126).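 Also: printed compound slides probed with Chrdl2 protein at 4 µg/mL for 1 h at 4 C; score merges 667 nm emission intensity with signal to noise over three replicate slides.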 The conditions noted are these: fluorescence 635 nm, higher = more signal.
Assay [8] has as its target Concanavalin-A (Canavalia ensiformis) (UniProt P02866). Put plainly: compounds binding concanavalin A lectin – biochemical, small-molecule microarray, Alexa647 label, 635 nm, artefact control for SMM control protein annotation, primary screen (AID 1127).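 Also: z combines 667 nm emission intensity with signal-to-noise across three replicate slides.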 The following applies: ConA-A647 binding fluorescence, higher = more signal.

Where “and” joins values, the source holds several entries; their conditions need not be identical. Identical values can stand only once. Calls of active or inactive are those of the source.

Albumin (Bos taurus), sequence (P02769 whole entry, looked up): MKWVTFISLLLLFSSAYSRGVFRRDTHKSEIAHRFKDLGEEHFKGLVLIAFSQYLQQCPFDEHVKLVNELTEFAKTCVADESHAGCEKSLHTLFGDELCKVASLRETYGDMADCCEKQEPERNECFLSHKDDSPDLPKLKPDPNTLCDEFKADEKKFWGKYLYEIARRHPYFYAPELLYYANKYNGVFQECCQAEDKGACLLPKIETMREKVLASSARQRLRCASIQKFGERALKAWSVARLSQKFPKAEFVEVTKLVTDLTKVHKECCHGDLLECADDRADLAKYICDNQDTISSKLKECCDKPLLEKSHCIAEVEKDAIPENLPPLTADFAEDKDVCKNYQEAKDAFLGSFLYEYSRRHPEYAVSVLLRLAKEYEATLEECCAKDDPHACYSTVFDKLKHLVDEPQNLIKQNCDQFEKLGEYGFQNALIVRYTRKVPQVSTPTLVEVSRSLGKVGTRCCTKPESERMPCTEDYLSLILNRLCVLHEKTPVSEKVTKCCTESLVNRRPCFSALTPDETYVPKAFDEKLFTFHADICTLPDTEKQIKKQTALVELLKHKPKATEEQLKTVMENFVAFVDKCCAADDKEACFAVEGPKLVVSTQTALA
Concanavalin-A (Canavalia ensiformis), sequence (P02866 whole entry, looked up): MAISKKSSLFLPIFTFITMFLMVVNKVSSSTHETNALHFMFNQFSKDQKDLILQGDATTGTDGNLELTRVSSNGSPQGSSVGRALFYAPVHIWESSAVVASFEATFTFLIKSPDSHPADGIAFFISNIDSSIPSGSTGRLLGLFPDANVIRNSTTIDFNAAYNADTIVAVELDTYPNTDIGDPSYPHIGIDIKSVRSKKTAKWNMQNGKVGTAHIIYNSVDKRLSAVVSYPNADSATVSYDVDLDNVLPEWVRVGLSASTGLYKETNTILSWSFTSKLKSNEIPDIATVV

With `C=C[C@@H](C)[C@@H](O)c1ccc(O)c2ccccc12`, the composite z-score in the assay with Albumin (Bos taurus) is -0.154 and -0.436; in assay [2] it was -0.413 and -0.52; in assay [3], -0.232 and -0.193; in [4], 0.0119 and 0.72; in [5], -0.024 and 0.351; in assay [6], -0.237 and -0.0579. Further, the composite z-score in the assay with Sam68 (KHDRBS1) was -0.785 and -0.587; in [7], -0.0684 and 0.351; in assay [8] it was -0.419 and -0.81. Also, the composite Z-score in [1] is -0.014 (inactive) and 0.196 (inactive).

In the case of `C=C[C@H](C)[C@@H](O)c1ccc(OCCO)cc1`, the composite z-score with Albumin (Bos taurus) is 0.746 and -0.0233; in assay [2] it was -0.494 and -0.481; in assay [3], -0.238 and -0.14; in assay [4] it was 0.743 and 0.6; in assay [5] it was -0.135 and -0.25; in assay [6], -1.16 and -0.0942. Moreover, the composite z-score with Sam68 (KHDRBS1) was -1.42 and -0.873; in [7], -1.32 and -0.668; in assay [8], -1.1 and -0.494. In assay [1], the composite Z-score was -0.288 (inactive) and -0.162 (inactive).

Regarding `CCOC(=O)[C@@H]1CC2O[C@]23C[C@@H]1C(=O)N1CCC[C@@H]1[C@H]3O[Si](C)(C)C(C)(C)C` (stereo not given in full), the composite z-score with Albumin (Bos taurus) is -0.8 and -0.548; in assay [2], -0.11 and -0.128; in [3] it was -0.2 and -0.0949; in assay [4], -0.396 and 0.106; in [5], -0.645 and 0.205; in [6] it was -0.452 and 0.103. Besides, the composite z-score with Sam68 (KHDRBS1) was -1.37 and -0.191; in assay [7], 0.1 and -0.201; in assay [8], -1.82 and -0.262. Also, in assay [1], the composite Z-score was 0.223 (inactive) and 0.413 (inactive).

Regarding `CC(C)CON=C1C[C@@H](O)[C@@H](O)[C@@H]2[C@@H]3C(=O)N(c4cccc(Oc5ccccc5)c4)C(=O)[C@@H]3CC[C@H]12`, the composite z-score was 0.529 with Albumin (Bos taurus); -0.0077 in [2]; -0.118 in assay [3]; 0.315 in assay [4]; 0.328 in [5]; -0.216 in assay [6]. The figures for the composite z-score (in the assay on Sam68 (KHDRBS1); in [7]; in assay [8]) were 0.594, 0.22 and 0.882, respectively. In addition, the composite Z-score in [1] is -0.116 (inactive).

`CO[C@@H]1COC(=O)CC=C[C@H](C)[C@@H](NS(=O)(=O)c2ccc(C)cc2)COC(=O)CC=C[C@@H]1C`: the composite z-score with Albumin (Bos taurus) was 0.451 and -0.303; in assay [2], 0.127 and 0.0876; in assay [3], -0.0995 and -0.175; in assay [4], 0.0088 and -0.407; in assay [5], 0.199 and -1.12; in assay [6], 0.0136 and -0.0513. In addition, the composite z-score was 0.762 and 0.68 in the assay on Sam68 (KHDRBS1); 0.685 and 1.25 in assay [7]; -0.0145 and -0.207 in assay [8]. For the same molecule, the composite Z-score in assay [1] was -0.288 (inactive) and 0.209 (inactive).

For the molecule `CC(C)=NO[C@@H](C)c1cc(-c2c(C)cc(C)cc2C)no1`, the composite z-score in the assay with Albumin (Bos taurus) is 0.0075; in assay [2], -0.181; in assay [3] it was -0.181; in assay [4], -0.223; in [5], -0.177; in assay [6] it was 0.214. Also, the composite z-score was -0.228 in the assay on Sam68 (KHDRBS1), 0.227 in [7] and 0.154 in assay [8]. Further, in assay [1], the composite Z-score was 0.454 (inactive).

On to `CCOC(=O)[C@H](Cc1ccccc1)NC(=O)CCC1CC(OC(=O)NCc2cccc3ccccc23)CC2(CCCC(COC(=O)NCCCN3CCCC3=O)O2)O1` (stereo not given in full), for which the composite z-score was -0.395 with Albumin (Bos taurus); 0.0203 in assay [2]; -0.101 in assay [3]; 0.165 in [4]; 1.14 in [5]; -0.223 in assay [6]. The composite z-score is 1.12 in the assay on Sam68 (KHDRBS1), 0.5 in [7] and 1.08 in assay [8]. In assay [1], the composite Z-score was -0.365 (inactive).

On to `COC(=O)C1=C(C)N(Cc2ccccc2)C2=C3C(=O)N(c4ccccc4)C(=O)[C@@H]3[C@@](O)(C(=O)OC)C(=O)N2[C@@H]1c1ccccc1`, for which the composite z-score in the assay with Albumin (Bos taurus) is 0.361 and 0.207; in assay [2], 0.236 and 0.116; in assay [3], -0.0767 and -0.101; in assay [4], 0.46 and 0.7; in assay [5], 0.241 and 0.608; in [6], 0.171 and 0.983. The composite z-score with Sam68 (KHDRBS1) was 0.462 and 1.13; in assay [7], 0.513 and 0.402; in [8], -0.196 and 0.475. For the same molecule, the composite Z-score in assay [1] was 0.0519 (inactive) and 0.0894 (inactive).

`C[C@@H]1CN2[C@@H](CC[C@@H](C)[C@@H]2c2ccc(Br)cc2)C(=O)O1`: the composite z-score was -0.66 and 0.877 in the assay with Albumin (Bos taurus); 0.0357 and -0.0363 in [2]; -0.0515 and -0.221 in [3]; -0.366 and -0.303 in assay [4]; -0.513 and 0.437 in [5]; 0.39 and 0.146 in assay [6]. Besides, the composite z-score in the assay on Sam68 (KHDRBS1) is -1.57 and 0.0639; in assay [7], 0.261 and 0.559; in assay [8] it was -0.0782 and -0.252. Besides, the composite Z-score in assay [1] was -0.139 (inactive) and 0.204 (inactive).

Regarding `C=C[C@H](OC)[C@@H](O)c1ccc(O)c(F)c1`, the composite z-score with Albumin (Bos taurus) was 0.0861 and -0.58; in [2] it was -0.592 and -0.454; in [3], -0.239 and -0.225; in [4], 0.274 and -0.771; in assay [5] it was -0.541 and -0.37; in assay [6], -0.474 and -0.637. For the same molecule, the composite z-score is -1.1 and -1.43 in the assay on Sam68 (KHDRBS1); -2.38 and -1.91 in [7]; -1.97 and -1.23 in [8]. In addition, in assay [1], the composite Z-score is -0.244 (inactive) and 0.209 (inactive).

For `C=CCN(Cc1ccccc1)C(=O)C1N(CCOCCO)C(=O)C2C(C(=O)O)C3C=CC21O3` (stereo not given), the composite z-score in the assay with Albumin (Bos taurus) was -1.03 and 0.202; in assay [2], -0.611 and -0.41; in assay [3], -0.0984 and -0.183; in assay [4], 0.903 and 0.881; in assay [5], 1.33 and -1.28; in assay [6], 1.24 and -0.375. Further, the composite z-score in the assay on Sam68 (KHDRBS1) was -0.604 and -0.238; in assay [7] it was -3.42 and -2.87; in [8] it was -1.05 and -0.374. Further, the composite Z-score in assay [1] is -0.124 (inactive) and 0.217 (inactive).

With `COC(=O)C1=C(C)N(Cc2ccccc2)[C@]23O[C@](C(=O)OC)(C(=O)N2[C@@H]1c1ccccc1)[C@H]1C(=O)N(c2ccccc2)C(=O)[C@H]13`, the composite z-score with Albumin (Bos taurus) is 0.692 and 0.614; in assay [2], 0.121 and 0.024; in [3], 0.0793 and -0.0321; in assay [4], 0.306 and 0.428; in [5], 1.05 and -0.39; in [6], 0.294 and 0.526. In addition, the composite z-score was 0.682 and 0.308 with Sam68 (KHDRBS1); 0.223 and 0.523 in [7]; 0.838 and 0.0089 in assay [8]. Also, in assay [1], the composite Z-score was -0.119 (inactive) and -0.275 (inactive).

Take `C=CCN(C(=O)C1N(c2c(Cl)cccc2CO)C(=O)C2C(C(=O)O)C3C=CC21O3)c1ccc(OC)cc1` (stereo not given): the composite z-score with Albumin (Bos taurus) was 0.14 and -0.586; in [2], -0.786 and -0.515; in assay [3], -0.46 and -0.162; in assay [4], 0.376 and -0.184; in [5], 0.016 and -0.849; in assay [6] it was 0.137 and -0.803. Further, the composite z-score in the assay on Sam68 (KHDRBS1) is -0.608 and -1.33; in [7] it was -0.702 and -2.38; in [8], -0.494 and -1.23. Also, in assay [1], the composite Z-score was -0.172 (inactive) and -0.621 (inactive).

Consider `CCOC(=O)[C@@H]1CC=C2CC1C(=O)N1CCC[C@@H]1[C@H]2O[Si](C)(C)C(C)(C)C` (stereo not given in full), for which the composite z-score in the assay with Albumin (Bos taurus) is -0.657 and -0.964; in [2], -0.227 and -0.352; in [3], -0.147 and -0.202; in assay [4], -0.33 and -0.492; in assay [5], -0.273 and -0.211; in [6], -0.687 and -0.442. Also, the composite z-score in the assay on Sam68 (KHDRBS1) is -1.04 and -1.8; in assay [7], -0.486 and -0.0717; in [8], -2.59 and -3.25. Moreover, the composite Z-score in assay [1] was 0.047 (inactive) and -0.365 (inactive).

The values above are taken from PubChem BioAssay.
